Shown are actives, neighbours in structure and some others; about 3% of the full set was active somewhere.
SARS PLpro yeast-1: qHTS of Yeast-based Assay for SARS-CoV PLP; S. cerevisiae expressing SARS-CoV PLpro, growth rescue; Potency, µM (doses to about 32.9 µM), inactives show at the top dose activity, positive = growth rescue, actives largely listed as activators; 330,000 tested, 0.19% active; calls by dose curve; also: potency is read from the fitted curve at half-maximal effect; 0% is about no effect; nearly all actives have a fitted effect of over 55% in size
Sm TGR inh: qHTS Assay for the Inhibitors of Schistosoma Mansoni Peroxiredoxins. purified TGR, DTNB reduction, TNB absorbance 405 nm. Potency, µM (highest dose often 114 µM), without a hit: top-dose activity change, negative = inhibition, actives largely listed as inhibitors. 360,000 tested, 3% active; active = well fitted inhibition curve with a large enough effect; inconclusive = small, poorly fitted or top-dose-only effect; inactive = no such curve, though single readings can be large or run the other way; also: potency is read from the fitted curve at half-maximal effect; % is scaled to controls: 0 for no effect and ±100 for the full control effect; nearly all actives have a fitted effect of over 60% in size
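TGR 20 nM + NADPH 100 uM (dispensed conc.), cpd preinc 15 min RT; start with NADPH (500 uM addition) then DTNB (15 mM addition). Kinetic TNB absorbance, 405 nm filter. Four-parameter Hill fit across titration.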
SARS PLpro yeast-2: qHTS of Yeast-based Assay for SARS-CoV PLP: Hit Validation; shares compounds with SARS PLpro yeast-1; yeast expressing SARS-CoV PLpro, growth phenotype rescue; calls only; 1,000 tested, 19% active; AID 652038, 2013; call rule not given here
An asterisk follows results filed as active; i = inactive; ? = inconclusive; · = no result given; + = active, no number; [ ] = remark or other dose.

SMILES	SARS PLpro yeast-1	Sm TGR inh	SARS PLpro yeast-2
CC1(c2nnc(Cc3ccccc3)o2)CC(c2cccc(F)c2)=NO1 (centres undefined)	-7%	-15%	·
CCn1c(CN2CCC(C)CC2)nc2cc(NC(=O)COc3ccc(Cl)c(C)c3)ccc21	·	-16%	·
COc1ccc(-c2nc(CS(=O)CC(=O)NCCc3ccc(OC)c(OC)c3)c(C)o2)cc1 (centres undefined)	0%	?	·
O=C(Nc1ccccc1)c1ccc(-c2ccccc2Cl)o1	9%	-2%	·
Cc1ccc(NC(=O)C2CCCN(c3nnc(C)c4c(C)n(-c5ccccc5)nc34)C2)cc1Cl (centres undefined)	·	-2%	·
COc1cc(CC(=O)Nc2ccccc2N2CCOCC2)cc(OC)c1OC	2%	-1%	·
C#CC[N+](C)(C)CCCCCCCCCC	3.2µM*	3%	i
Cc1cc(C(=O)NN=C2CCCCC2)c2ccccc2n1	13µM*	18%	i
Cn1cccc1C1C(C#N)=C(N)OC2=C1C(=O)CC(C)(C)C2 (centres undefined)	0%	-11%[57.1 µM]	·
COCCCNC(=O)c1ccc(CS(=O)(=O)c2ccccc2OC)o1	-1%	0%	·
CCCCC(=O)NC(c1ccccc1)c1ccc2cccnc2c1O (centres undefined)	4.5µM*	-17%	i
O=C(/C=C/c1ccc(OC(F)F)cc1)OCC(=O)N1CCN(C(=O)c2ccco2)CC1	-5%	-6%	·
Oc1ccc2n[nH]nc2c1	?	-2%	i
COc1cc(NS(=O)(=O)c2ccc(NC(=O)COc3ccc(C)cc3C)cc2)nc(OC)n1	-2%	-26%	·
CCc1ccc(N2CSC3=C(C#N)C(c4cccs4)CC(=O)N3C2)cc1 (centres undefined)	0%	-27%	·
CCN1C(=O)c2cccc3c(S(=O)(=O)Nc4ccccc4OC)ccc1c23	?	1%	i
CN(C(=O)c1ccc(NC(=O)C2CCCN(C(=O)OC(C)(C)C)C2)cc1)C1CCCC1 (centres undefined)	?	·	i
O=C(CC(O)(c1ccccc1)C(F)(F)C(F)F)c1cccs1 (centres undefined)	·	-9%	·
O=C(CSc1nnc(-c2cccnc2)s1)Nc1ccccc1	?	15%	+
CCOC(=O)C1CCN(Cc2ccc(Cl)c(Cl)c2)CC1	13%	2%	·
CCC(=O)Nc1cc2[nH]c(=O)cc(C)c2cc1C	1%	-2%	·
CC(=O)c1cccc(NC(=O)[C@H](Cc2ccccc2)N2Cc3ccccc3C2=O)c1	·	9%	·
COc1ccc(CNS(=O)(=O)c2cc3c(cc2Cl)NC(=O)CO3)cc1	-3%	3%	·
CC(=O)c1sc(NC(=O)CS(=O)(=O)c2ccc(F)cc2)nc1C	2%	-1%	·
O=C(CCN1CCC(c2ccccc2)C1)c1ccccc1 (centres undefined)	0%	0%	·
SMILES	SARS PLpro yeast-1	Sm TGR inh	SARS PLpro yeast-2
O=C(c1ccc(NC(=S)Nc2ccc(Cl)c(Cl)c2)cc1)N1CCCC1	-39%	?	·
O=C(COCc1cc(-c2cccs2)on1)Nc1ccc(OC(F)(F)F)cc1	·	5%	·
CC1(c2nnc(Cc3ccccc3)o2)CC(c2ccc(OC(F)(F)F)cc2)=NO1 (centres undefined)	10µM*	-6%	i
CC(C)c1ccc(C2CC(=O)c3cnc(N4CCc5ccccc5C4)nc3C2)cc1 (centres undefined)	14%	-13%	·
O=C1c2ccccc2C(=O)N1CCCCN(C(=O)c1ccco1)c1ccc(Cl)cc1	-6%	0%	·
CCC(C(=O)Nc1ccccc1OC)n1c(C(=O)OC)cc2sc(Cl)cc21 (centres undefined)	·	1%	·
NC(=S)N/N=C/c1ccccc1	2.5µM*	3%	+
N#Cc1ccccc1Cn1c(=O)n(CCCC(=O)NCc2ccc3c(c2)OCO3)c(=O)c2sccc21	·	-6%	·
COc1ccc(Cl)cc1NC(=O)CSc1c2c(nc3ccccc13)CCC2	·	-5%	·
Cc1c(Cl)cccc1NC(=O)CCn1c(=O)c2cccn2c2ccccc21	·	-10%	·
COC(=O)C1=C(C)N(c2ccc(OC)cc2)C(=O)/C1=C\c1cccs1	-9%	-11%	·
CCOc1ccc(-c2c(C(=O)N/N=C/c3ccc(OC)cc3)nnn2-c2nonc2N)cc1	20µM*	2%	i
CCOc1ccc(NC(=O)c2cc3sc(Cl)cc3n2CC)cc1	·	2%	·
Cn1c(=O)n(C)c2cc(NC(=O)CCl)ccc21	10µM*	18µM*	+
COc1ccc(-n2cc(C(=O)Oc3cc(C)cc(C)c3)c3ccccc3c2=O)cc1	·	10%	·
CCC1CCC2(CC1)NC(CO)(CO)CO2 (centres undefined)	1%	0%	·
CNC(=S)N/N=C(\C)c1cccc([N+](=O)[O-])c1	13µM*	-16%	i
Cc1ccc(C)c(N2CCN(C(=O)Cn3c(-c4cccs4)cc4ccccc43)CC2)c1	·	-2%	·
CN(C)S(=O)(=O)c1ccc(/C(O)=C2/C(=O)C(=O)N(Cc3cccnc3)C2c2ccncc2)cc1 (centres undefined)	10µM*	?	i
CCOC(=O)C(Cc1c[nH]c2ccccc12)NC(=O)COc1ccc(Cl)c(C)c1 (centres undefined)	·	-1%	·
COc1ccc(C(c2oc(CO)cc(=O)c2O)c2oc(CO)cc(=O)c2O)cc1	4.5µM*	35µM*	+
CNC(=S)N/N=C(\C)c1ccc2c(c1)OCCO2	?	-32%	+
O=C(Nc1nnc(Cc2ccccc2)s1)Nc1ccccc1F	?	2%	+
Cc1ccc(N2C(=O)CC(Sc3ncccc3C(=O)O)C2=O)cc1 (centres undefined)	-2%	6%	·
O=C(Nc1ccncc1)c1ccc(Cl)c(S(=O)(=O)N2CCCCC2)c1	-8%	-5%	·
SMILES	SARS PLpro yeast-1	Sm TGR inh	SARS PLpro yeast-2
CCCCc1nn2c(=O)cc(COC(=O)c3ccco3)nc2s1	·	-6%	·
N#CCCN(C(=O)COC(=O)c1nc(Cl)ccc1Cl)c1ccccc1	-1%	-2%	·
Oc1ccc(Cl)c(Cl)c1	-1%	-18%	·
CC1(C)CC(=O)C(N=Nc2ccc(-c3ccccc3)cc2)=C(O)C1	0%	1%	·
Cc1ccccc1CN1CCCN(CC(=O)Nc2ccc(F)cc2)S1(=O)=O	·	3%	·
Cc1ccc(NC(=O)CCn2cccc2)cc1F	2%	?	·
COC(=O)CCCn1c(C)cc(C(=O)CCl)c1C	11µM*	7.9µM*	+
N#CC1=C2SCN(c3ccc(F)cc3)CN2C(=O)CC1c1cccc(F)c1 (centres undefined)	5%	?	·
O=C(O)c1ccc(/C=N/NC(=O)c2cc3ccccc3cc2O)cc1	9%	·	·
OC1(c2cccc(C(F)(F)F)c2)CCN(Cc2nnnn2Cc2ccccc2)CC1	0%	·	·
Cc1nc2ccn(Cc3ccco3)c(=O)c2cc1C(=O)NCc1ccccc1	·	-10%	·
Cc1ccc(N(CC(=O)NCCSCc2ccco2)S(=O)(=O)c2ccc(F)cc2)cc1	15%	0%	·
CCc1ccc(CNC(=O)c2ccc3c(c2)nc2n3CCCCC2)cc1	·	-1%	·
CN(C(=O)COC(=O)/C=C/c1ccccc1[N+](=O)[O-])c1ccccc1	2%	46%	·
COc1cccc(-c2c(NC(=O)c3ccco3)oc3ccccc3c2=O)c1	?	12%	i

Source: PubChem
